# Rows were chosen to be rich in hits. Some 7% of all compounds tested hit in one or more screens of this group.
# PLK1 PBD block: qHTS for Inhibitors of PLK1-PDB (polo-like kinase 1 - polo-box domain): Primary Screen; 2.8% of 360,000 active; Potency, µM, for inactives: max response, negative = inhibition, actives largely listed as inhibitors; Plk1 PBD binding of FITC phosphopeptide, fluorescence polarization; Serine/threonine-protein kinase PLK1 (Homo sapiens), P53350; further: potency means the concentration at half of the fitted maximal effect; series mostly up to about 57 µM; on the % scale 0 is the no-effect control and ±100 the full control effect; nearly all actives have a fitted effect of over 65% in size
# BAZ2B inh: qHTS Assay for Inhibitors of BAZ2B. AlphaScreen BAZ2B-H3K14Ac peptide displacement. Potency, µM (highest dose often 114 µM), for inactives: top-dose activity change, negative = inhibition, most hits filed as inhibitors. 4.4% of 360,000 active; further: potency means the concentration at half of the fitted maximal effect; on the % scale 0 is the no-effect control and ±100 the full control effect; nearly all actives have a fitted effect of over 60% in size
#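 AlphaScreen displacement: compounds (up to 110uM) incubated 30 min at room temperature with a preformed 50 nM BAZ2B/50 nM biotinylated H3K14Ac peptide complex in PBS pH 7.4 with Tween-20. Donor and acceptor beads at 10 ug/mL final added, 20 min light-protected before reading.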
# JMJD2A Tudor: qHTS Assay for Inhibitors of JMJD2A-Tudor Domain | Potency, µM (doses to about 114 µM), inactives show top-dose activity change, negative = inhibition, hits mostly inhibitors | 4.4% of 390,000 active | Lysine-specific demethylase 4A (Homo sapiens), O75164 | AlphaScreen JMJD2A-Tudor / H3K4me3 peptide binding; further: potency means the concentration at half of the fitted maximal effect; on the % scale 0 is the no-effect control and ±100 the full control effect; nearly all actives have a fitted effect of over 50% in size
# HP1b binding inh: HTS for Inhibitors of HP1-beta Chromodomain Interactions with Methylated Histone Tails | Chromobox protein homolog 1 (Homo sapiens), P83916 | AlphaScreen HP1-beta / biotin-H3K9me3 peptide binding | Potency, µM (highest dose often 114 µM), without a hit: top-dose activity change, negative = inhibition, usual class: inhibitors | 0.56% of 390,000 active; further: potency means the concentration at half of the fitted maximal effect; nearly all actives have a fitted effect of over 70% in size
#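 AlphaScreen: HP1-beta (50 nM) preformed 30 min with biotin-H3(1-18)K9me3 peptide (50 nM) in PBS pH 7.4, 0.01% Tween-20. Compound added for 30 min at RT, then streptavidin donor/nickel chelate acceptor beads (10 ug/mL) for 30 min.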
# PI5P4K alpha inh: qHTS for Inhibitors of phosphatidylinositol 5-phosphate 4-kinase (PI5P4K); Phosphatidylinositol 5-phosphate 4-kinase type-2 alpha (Homo sapiens), P48426; PI5P4Kalpha enzyme, ADP-Glo luminescence, 60 min; active compounds read low; max response, %; 1.2% of 330,000 active; AID 652105, 2013; active means max response of -50% or lower; inconclusive means between -30% and -50%; inactive means -30% or higher; further: value at the top dose of about 77 µM; on the % scale 0 is the no-effect control and ±100 the full control effect
# Target sequence (P48426 whole entry, looked up): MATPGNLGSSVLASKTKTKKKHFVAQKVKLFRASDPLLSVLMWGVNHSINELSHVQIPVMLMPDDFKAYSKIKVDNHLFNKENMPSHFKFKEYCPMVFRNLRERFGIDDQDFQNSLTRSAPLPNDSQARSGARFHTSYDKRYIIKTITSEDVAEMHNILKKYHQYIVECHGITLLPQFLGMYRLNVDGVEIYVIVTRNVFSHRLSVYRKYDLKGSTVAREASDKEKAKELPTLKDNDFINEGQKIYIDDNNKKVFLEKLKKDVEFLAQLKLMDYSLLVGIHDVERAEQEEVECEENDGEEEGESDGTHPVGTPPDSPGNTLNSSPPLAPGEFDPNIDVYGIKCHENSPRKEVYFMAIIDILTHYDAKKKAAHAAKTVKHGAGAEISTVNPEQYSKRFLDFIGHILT
#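 PI5P4Kalpha ADP-Glo assay; 5 microM ATP final; 60 min RT reaction; HEPES pH 7.4/EGTA/CHAPS, 5% DMSO; controls lacking substrate or enzyme; luminescent end-point.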
# GCN5L2 inh: qHTS Assay for Inhibitors of GCN5L2 | Histone acetyltransferase KAT2A (Homo sapiens), Q92830 | GCN5L2 HAT assay, ThioGlo1 CoA-SH fluorescence | Potency, µM (top dose mostly 58.9 µM), inactives show top-dose activity change, negative = inhibition, most hits filed as inhibitors | 0.21% of 390,000 active | AID 504327, 2011; further: potency means the concentration at half of the fitted maximal effect; on the % scale 0 is the no-effect control and ±100 the full control effect
#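 Enzyme at 20nM final was mixed with library compounds for 15 min at room temperature. Peptide H3(1-25) at 75uM, acetyl-CoA at 70uM and ThioGlo1 at 50uM were then added. Plates were read immediately and after 20 min (Ex340nm/Em540nm).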
# * = called active by the depositor; ? = inconclusive; · = no result shown; [ ] = remark or other dose. Unless noted, the call rests on the fitted dose curve; in most records, active means well fitted curve in the direction sought with a large enough effect; inconclusive means small, poorly fitted or top-dose-only effect, or another doubt; inactive means no such curve, though single readings can be large; an effect the other way counts as inactive or inconclusive.
SMILES,PLK1 PBD block,BAZ2B inh,JMJD2A Tudor,HP1b binding inh,PI5P4K alpha inh,GCN5L2 inh
COc1ccc(CNC(=O)C2CCN(C(=O)[C@@H]3Cc4ccccc4CN3)CC2)cc1,6µM*,-4%,?,21%,-3,1%
C=CCOc1ccccc1CN1CCC(CO)(CCOc2ccccc2)CC1,6%,-1%,-14%,42%,5,-8%
Nc1cc(N)nc(SCCN2CCCCC2)n1,-7%,0%,-13%,21%,7,0%
COc1cc(N(Cc2ccccc2)Cc2ccccc2)c2ncn(C(C)C)c2c1,0%,?,?,10%,2,-9%
C[C@@H]1CCCCO[C@H](CN(C)C(=O)Nc2ccc3c(c2)OCO3)[C@H](C)CN([C@@H](C)CO)C(=O)c2cc(NS(=O)(=O)c3ccc(Cl)cc3)ccc2O1,-18%,·,·,·,3,·
COc1ccccc1CNCC(c1ccccc1)c1ccccc1,·,50µM*,·,·,·,2%
N[C@@H](CO)c1cn([C@@H](Cc2cc3ccccc3[nH]2)C(=O)N2CCNCC2)nn1,-13%,50µM*,79µM*,27%,-20,2%
CCCOc1ccc(C2C(C(=O)c3ccco3)=C(O)C(=O)N2CCCn2ccnc2)cc1OC (configuration not stated),1%,·,·,·,3,·
CCn1cc2nc(SCc3cccc(C(F)(F)F)c3)n(Cc3ccc(Cl)cc3)c(=O)c2n1,·,-17%,-17%,27%,·,-7%
COc1cc(/C=N/n2c(-c3ccc4c(c3)NC(=O)CO4)csc2=Nc2cccc(C)c2)ccc1O,-14%,8.9µM*,?,?,-8,-2%
Cn1c(N=NC(=O)c2ccccc2)c(O)c2ccccc21,27µM*,22µM*,32µM*,32µM*,-20,-2%
CC(=O)CCSc1ncnc2sc(-c3ccccc3)cc12,-1%,-30%,-22%,29%,8,-2%
CC1CCC/C(=N\NC(=S)Nc2ccccc2)C1 (configuration not stated),-5%,?,79µM*,-13%,-11,-1%
CNS(=O)(=O)c1cn(CC(=O)NCc2ccccc2OC)cc1S(=O)(=O)NC,-2%,12%,?,-16%,0,-1%
COCc1nnc(NC(=O)c2ccc(S(=O)(=O)N(C)Cc3ccccc3)cc2)o1,-4%,?,-15%,13%,-9,-7%
CC(C)(C)C(=O)Nc1ccccc1C(=O)OCc1cc(=O)n2ccsc2n1,·,-10%,0%,34%,·,26%
COCCN(C(=O)Cc1cccs1)c1nnc(-c2ccncc2)s1,1%,79µM*,-24%,5%,-2,0%
O=C1C=CC(=O)C(CNc2ccc(C(=O)OCc3ccccc3)cc2)=C1,13µM*,·,40µM*,40µM*,-77*,·
COc1ccc(-n2c(C)cc(/C=C3\C(=O)NN(c4ccccc4)C3=O)c2C)cc1,-16%,-27%,-21%,-3%,-22,-8%
COc1cc(NC(=O)N2CCC(CN3CCOCC3)CC2)cc(OC)c1OC,·,-1%,9%,44%,·,0%
Cc1cccc2nc(-c3ccco3)c(Nc3ccc4c(c3)OCO4)n12,3%,20µM*,45µM*,?,0,-4%
CCOC(=O)[C@]12Cc3c(cc(OC)c(OC)c3OC)[C@H]1N(CCC(=O)OC)C(=O)c1cc(OC)ccc12,12µM*,·,·,·,-3,·
CCOc1cc(/C=C2\NC(=O)NC2=O)cc([N+](=O)[O-])c1O,-27%,?,-13%[11.4 µM],-22%,-59*,-28%
COc1ccccc1CNC(=O)CSc1ccsc1[N+](=O)[O-],-24%,?,-26%,55%,?,-4%
COc1ccc(C(CC(=O)Nc2cc(OC)c(OC)c(OC)c2)N2Cc3ccccc3C2=O)cc1 (configuration not stated),·,-30%,-29%,-11%,·,2%
